Source: PubChem (National Center for Advancing Translational Sciences (NCATS))
KB-V1 cytotox: KB-V1 MDR subline cytotoxicity; KB-V1 MDR cells viability, CellTiter-Glo, 72 h; Potency, µM (doses to about 46.1 µM), most hits filed as cytotoxic; 3.4% of 400,000 active; note: potency is the fitted concentration of half-maximal effect; % is set by controls: 0 for no effect and ±100 for the full control effect; nearly all actives have a fitted effect of over 60% in size
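KB-V1 MDR subline cells in DMEM (phenol-red free, 10% FBS) exposed to compounds in qHTS concentration series for 72 h at 37 degrees C. Viability read by CellTiter-Glo luminescence; concentration-effect curves fitted after normalization and correction.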
D3 ag: D3 dopamine receptor (human) agonism; P35462; 0.58% of 410,000 active; D3R DiscoveRx beta-arrestin cells, luminescence, 90 min; max activation, %; in the data active = max activation above about 30%; note: 0% is about no effect
Target sequence (P35462 whole entry, looked up): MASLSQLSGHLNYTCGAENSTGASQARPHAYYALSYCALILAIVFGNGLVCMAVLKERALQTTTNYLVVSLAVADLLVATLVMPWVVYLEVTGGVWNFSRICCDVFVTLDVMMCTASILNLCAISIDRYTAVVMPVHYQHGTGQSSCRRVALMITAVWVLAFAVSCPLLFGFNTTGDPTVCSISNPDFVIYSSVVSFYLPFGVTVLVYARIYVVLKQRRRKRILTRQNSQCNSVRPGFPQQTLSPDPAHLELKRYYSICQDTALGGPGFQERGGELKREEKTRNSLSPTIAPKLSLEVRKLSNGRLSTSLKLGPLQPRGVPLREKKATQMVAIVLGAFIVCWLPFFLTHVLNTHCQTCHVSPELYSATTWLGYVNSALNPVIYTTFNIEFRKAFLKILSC
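Agonist mode: compounds and dopamine controls were applied to plated cells for 90 min at 37 degrees C after an overnight attachment at 1500 cells/well. Luminescent read-out followed 30 - 60 minutes at room temperature with DiscoveRx detection reagent.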
KB-3-1 cytotox: KB-3-1 parental cell cytotoxicity | KB-3-1 viability, CellTiter-Glo ATP luminescence, 72 h | Potency, µM (top dose mostly 46.1 µM), usual class: cytotoxic | 1.4% of 400,000 active | AID 1347075; note: potency is the fitted concentration of half-maximal effect; % is set by controls: 0 for no effect and ±100 for the full control effect; nearly all actives have a fitted effect of over 60% in size
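Parental KB-3-1 viability, qHTS format: 72 h compound exposure, 37 °C; CellTiter-Glo; media-only wells and DMSO plates as controls; concentration-effect fits on corrected data.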
SW480 rereplic: inducers of DNA re-replication in SW480 colon cancer cells; SW480 DNA re-replication, Hoechst DNA content imaging, 48 h; 1.8% of 340,000 active; Potency, µM (top dose mostly 46.1 µM), for inactives: top-dose re-replication activation, actives largely listed as activators; note: potency is the fitted concentration of half-maximal effect; % of control where 0% means no effect; nearly all actives have a fitted effect of over 55% in size
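Hoechst fluorescence of nuclei (405 nm excitation, 500-530 nm emission) measured by plate-scanning imager after 48 hr compound exposure at 37 C; re-replication scored as increased number of nuclei with elevated intensity.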
MCF10A rerep: inducers of DNA re-replication in MCF 10A breast cells | Potency, µM (top dose mostly 46.1 µM), without a hit: top-dose activity, positive = re-replication, hits mostly activators | MCF 10A DNA re-replication, Hoechst nuclear intensity, 48 h | 2.9% of 350,000 active | AID 624296; note: potency is the fitted concentration of half-maximal effect; % of control where 0% means no effect; nearly all actives have a fitted effect of over 50% in size
D3 antag: D3 dopamine receptor (human) antagonism; 2.5% of 360,000 active; D3R cells, DiscoveRx beta-arrestin luminescence, antagonist mode; active compounds read low; max response, negative = inhibition, %; in the data active = max response below about -50%; inconclusive = no clear call, values can overlap the other calls; note: % is set by controls: 0 for no effect and ±100 for the full control effect
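Cells plated overnight at 1500 cells/well, then exposed to library compounds with dopamine controls for 90 minutes at 37 degrees C. DiscoveRx reagent added for 30–60 minutes at room temperature; luminescence read, quantitative HTS format.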
An asterisk follows results filed as active; i = inactive; ? = inconclusive; · = no result shown; [ ] = another dose, or the depositor's remark. Shown are actives, neighbours in structure and some others; about 8.9% of the full set was active somewhere. Unless noted, calls come from the whole dose curve; as a rule, active = well fitted curve in the direction sought with a large enough effect; inconclusive = small, poorly fitted or top-dose-only effect, or another doubt; inactive = no such curve, though single readings can be large; an effect the other way counts as inactive or inconclusive.

SMILES	KB-V1 cytotox	D3 ag	KB-3-1 cytotox	SW480 rereplic	MCF10A rerep	D3 antag
CC(=O)/C(N=Nc1cc2c(c([N+](=O)[O-])c1C)C(C)(C)CC2(C)C)=C(\C)O	i	34*	i	-4%	0%	21
COc1ccccc1Nc1nc(N)nc(CSC(=S)N2CCN(c3ccccc3)CC2)n1	?	2	i	-17%	-23%[9.22 µM]	-8
CC1(C)S[C@@H]2[C@H](NC(=O)C(c3ccccc3)S(=O)(=O)O)C(=O)N2[C@H]1C(=O)O (some centres undefined)	·	-13	·	·	·	·
Cc1ccc(C[n+]2ccccc2)cc1	?	-9	?	3%[9.22 µM]	5%	-17
Cc1ccc(Cn2c(CCNc3nc(-c4ccc(Cl)c([N+](=O)[O-])c4)cs3)nc3cc(C(=O)NCCCO)ccc32)cc1	i	12	i	-2%	?	53
S=C(N/N=C/c1ccc(Cl)c(Cl)c1)Nc1ccccc1Cl	i	6	21µM*	?	12%	0
COc1cc(NCCC(=O)c2cccs2)c(OC)cc1Cl	i	2	i	?	21µM*	5
CCCCn1nc(NC(=O)COC)c2cc3ccc(C)cc3nc21	?	5	i	34%	-4%	36
CC(C)NC(=O)c1c(O)c2ccccc2[nH]c1=O	i	-6	?	-4%	-4%	-11
Cc1cc(Oc2c(C(F)(F)F)oc3c(CN4CCC(C)CC4)c(O)ccc3c2=O)cc(C)c1Cl	i	-3	i	·	·	·
CCOCc1cc(CN2CCN(c3ccccc3OC)CC2)c(O)c2ncccc12	·	-20	·	·	·	·
Cc1cc(C)c(NC(=O)COC(=O)c2cccc3c2C(=O)c2ccccc2C3=O)c(C)c1	?	32*	?	-6%	?	35
O=C(CSc1nc2c([nH]c3ccccc32)c(=O)n1-c1ccccc1F)NCC1CCCO1 (centres undefined)	?	-29	i	1%	0%	-78*
O=C(NCCc1ccccc1)C1CCN(C2CCN(Cc3ccc(CO)o3)CC2)CC1	i	-13	i	-4%	1%	4
CCc1cc2c(=O)c(-c3cscn3)coc2c(CN(C)C)c1O	i	6	i	?	10µM*	0
S=C(Nc1cccc(Cl)c1)N(CCCN1CCCC1)Cc1cccn1Cc1ccc(Cl)cc1	12µM*	-10	?	-1%	?	?
Cc1ccc(NC(=O)CC2Sc3ccccc3NC2=O)c(C)c1 (centres undefined)	?	2	16µM*	·	·	·
CCCNC(=S)N1CCC(Cc2ccccc2)CC1	i	1	i	1%	11%	-3
CCCCCCCCCCn1ccc(=N)cc1	?	8	2.3µM*	21µM*	?	12
CCOc1ccc(-c2ccc(NS(=O)(=O)c3cc(C)c(C)cc3C)cc2)nn1	i	-5	i	·	·	·
O=C1Cc2cc(S(=O)(=O)N3CCN(c4ccc([N+](=O)[O-])cc4)CC3)ccc2N1	i	·	i	·	·	·
O=C(C1CCN(S(=O)(=O)c2ccccc2F)CC1)N1CCc2ccccc2C1	?	-7	i	-3%	2%	5
Cc1c(NCc2cc(Cl)cc(Cl)c2O)c(=O)n(-c2ccccc2)n1C	21µM*	-33	i	12%	?	?
COc1cc(NS(=O)(=O)c2ccc(NC(=O)c3ccccc3C(=O)O)cc2)nc(OC)n1	i	1	i	·	·	·
COC(=O)CCCCCN1C(=O)NC(C2CC2)C(C(=O)OCc2ccccc2)=C1C (centres undefined)	i	16	i	-3%	46%	31
SMILES	KB-V1 cytotox	D3 ag	KB-3-1 cytotox	SW480 rereplic	MCF10A rerep	D3 antag
CCOC(=O)N1CC=C2C(C#N)=C(N)C(C#N)(C#N)[C@H](c3ccsc3)[C@H]2C1	15µM*	-14	?	12%	12%	-21
CCN(CCO)Cc1csc2cc(C)ccc12	i	-38	i	1%	14%	-6
CC(C)CC(=O)/C(=C\c1ccc(Cl)cc1Cl)n1cncn1	i	1	?	6.5µM*	4.6µM*	15
Cc1cc(NC(=O)CN2CCOCC2)n(-c2nc3ccccc3s2)n1	?	10	i	10%	15µM*	41
COc1cc(NC(=O)COCc2cc(-c3ccc4c(c3)OCO4)on2)cc(OC)c1	i	-7	i	·	·	·
Oc1ccc(Cl)cc1Nc1nc(NCC2CCCO2)c2ccccc2n1 (centres undefined)	i	·	i	?	23µM*	·
CC(O)/C=C/c1ccc2ccccc2n1 (centres undefined)	?	-2	?	?	18µM*	3
O=C(N/N=C/c1cc([N+](=O)[O-])ccc1Cl)c1cc(-c2ccccc2)nc2ccccc12	i	1	i	-2%	2%	24
CCOc1ccc(N(CCCCO)C(=S)NC(=O)c2ccc(C)c(Br)c2)cc1	i	35*	i	-9%	18%	-24
CCn1cc(C(=O)N[C@H](C(=O)NCCO)C(C)C)c(=O)c2cc3c(cc21)OCO3	i	51*	i	14%	3%	-15
CCC(C)NC(=O)c1ccc2nc(-c3ccc(OC)c(OC)c3)c(-c3ccc(OC)c(OC)c3)nc2c1 (centres undefined)	i	-2	i	?	15µM*	38
CCc1ccc(/C=N/n2c(C)cc(C)c(C#N)c2=O)cc1	9.2µM*	-5	i	-52%	16%	6
COCCn1c(C)cc(C(=O)COC(=O)c2ccc(Br)o2)c1C	i	-3	i	1%	0%	-82*
Cc1ccc2nc(/C(C#N)=C/c3cccc(Br)c3)[nH]c2c1	?	-15	i	·	·	·
O=C(CC1N=C2c3ccccc3N=C(SCc3ccccc3F)N2C1=O)NCCc1ccccc1 (centres undefined)	i	-16	?	·	·	·
Cc1ccccc1NC(=O)c1c(C)oc2ccc(O)c(CN(C)Cc3ccccc3)c12	·	7	·	·	·	·
CCNC(=S)NNC(=O)c1cc(Br)cs1	i	0	i	16µM*	3%	12
